# TIM10 inh – growth inhibitors of TIM10 yeast strain. S. cerevisiae TIM10 strain growth, BacTiter-Glo luminescence, 24 h. inhibition, % at 10 µM. 1.4% of 330,000 active. AID 463195;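 active = inhibition of 40% or more at the single tested concentration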;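 note: wild-type TIM10 isogenic control strain grown at permissive 25 °C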
# tim10-1 inh – growth inhibitors of tim10-1 mutant yeast; S. cerevisiae tim10-1 ts strain growth, BacTiter-Glo, 24 h; inhibition, % at 20 µM; 2.2% of 330,000 active; AID 463190;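 active = inhibition of at least 40%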;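 note: mutant grown at 25 °C; 0% = DMSO wells with yeast and 100% = wells holding no yeast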
# tim23-1 inh – inhibits growth of tim23-1 mutant yeast; 1.3% of 330,000 active; inhibition, % at 20 µM; AID 463212; S. cerevisiae tim23-1 growth, BacTiter-Glo luminescence, 24 h;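 active = growth inhibition of the mutant yeast at or above 50%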;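 note: temperature-sensitive mutant grown at 25 °C; plate controls were DMSO-treated mutant yeast for no effect and medium wells lacking yeast for full effect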
# SKKanGAS inh – inhibitors of SKKanGAS S. pyogenes growth in kanamycin (SK-promoter or general growth effect) | BacTiter-Glo, 6 h | inhibition, % at 7.5 µM | 1.3% of 300,000 active | AID 1662;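 active = mean replicate score, as percent of positive control median, at least 50; inconclusive = mean below 50 but one replicate at or above 50; inactive = mean and every replicate below 50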;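 note: strain carries kanamycin resistance gene driven by streptokinase promoter and grows in 40 µg/ml kanamycin; loss of luminescence reflects streptokinase promoter inhibition or plain growth inhibition; 0% = median of DMSO wells and 100% = positive control at its reference dose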
# PfHsp90 yeast 2 – inhibits growth of yeast expressing Plasmodium falciparum Hsp90. 0.32% of 310,000 active. S. cerevisiae expressing PfHsp90, BacTiter-Glo ATP, 48 h; yeast lacking PDR1 and PDR3 efflux regulators. inhibition, % at 9.4 µM;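 active = every replicate shows inhibition above about 80%, whatever the replicate mean, limit read from the data; inconclusive = mean inhibition reaches the set limit but some replicate falls short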;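 note: 0% = DMSO neutral controls and 100% = 20 µM radicicol positive controls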
# tim23-1 conf – confirmation of tim23-1 mutant yeast growth inhibitors. shares compounds with tim23-1 inh. S. cerevisiae tim23-1 growth, BacTiter-Glo luminescence, 24 h. inhibition, % at 20 µM. 83% of 4,400 active. AID 463218;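 active = inhibition above about 39% in either of two replicate wells at 20 µM, limit read from the data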;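 note: temperature-sensitive tim23-1 mutant grown at 25 °C; 0% = DMSO wells with yeast and 100% = medium wells without yeast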
# * hit, by the source's call; ? = inconclusive; · = not tested or not shown. A selection: hits, their analogues and other compounds. The true share with any hit is near 4.4%.
SMILES,TIM10 inh,tim10-1 inh,tim23-1 inh,SKKanGAS inh,PfHsp90 yeast 2,tim23-1 conf
Cc1ccc(CNS(=O)(=O)c2ccc(-c3cnc(C4CC4)o3)cc2)cc1,28,27,45,-16,25,·
COc1ccc(/C=N/NC(=O)c2cccc(S(=O)(=O)N3CCCC3)c2)cc1O,5,-14,-6,·,6,·
O=C(OCN1C(=O)c2ccccc2C1=O)C1CCCCC1,3,23,10,1,1,·
O=C(Nc1scc(-c2ccccc2)c1C(=O)O)c1ccccc1F,29,18,58*,13,28,54*
O=C(N/N=C/c1cc([N+](=O)[O-])ccc1Cl)c1cc(-c2ccccc2)nc2ccccc12,-21,-9,-3,-5,-39,·
CCC(=O)N(C)/C=C1\Sc2ccccc2C1=O,-15,-25,53*,3,23,5
O=C(COC(=O)CN1C(=O)C2CCCCC2C1=O)Nc1cc(F)ccc1F (stereo unspecified),-11,-21,18,·,9,·
COc1cccc(/C=C/C(=O)c2ccc3c(c2)OCO3)c1OC,33,26,53*,·,2,54*
Cc1ccc2c(c1)C(=O)N1[C@H]3c4ccccc4OC[C@@H]3[C@H](c3ccccc3)[C@]1(C)C(=O)N2,15,14,57*,·,105*,60*
Cc1ccccc1/C=C1\Oc2ccccc2C1=O,34,18,54*,·,-35,57*
O=C(Nc1sc2c(c1C(=O)O)CCCCC2)c1ccccc1F,17,29,28,-8,-41,·
O=C(Nc1ncc([N+](=O)[O-])s1)c1ccc2c(c1)OCO2,35,34,57*,17,53,59*
COc1ccc(/C=C2/C(=O)N(Cc3ccccc3)N=C2C)cc1,12,20,29,-9,18,·
COc1ccc(NC(=O)c2cc3ccccc3cc2OC)cc1,-19,-26,50*,18,-3,36
CC(=O)Nc1nc2nc(-c3ccccc3)cc(-c3ccccc3)n2n1,27,26,10,-5,-3,·
CC(c1ccccc1)n1c(-c2ccc(Cl)cc2)n[nH]c1=S (stereo unspecified),25,2,55*,18,-9,27
CC(=O)c1cc(C#N)c(N2CCOCC2)nc1C,2,-6,7,21,11,·
CC(O)c1cccc(N=Cc2ccc3ccccc3c2O)c1 (stereo unspecified),9,-2,54*,0,21,42*
CC(C(=O)NC(=O)NC1CCCCC1)N1CCN(c2ccc(O)cc2)CC1 (stereo unspecified),6,-33,20,·,6,·
Nc1c(C(=O)Nc2ccc3c(c2)OCCO3)nnn1Cc1ccccc1Cl,-18,8,66*,17,83*,42*
O=C(Nc1nnc(-c2cccs2)o1)c1ccco1,-9,-2,8,-1,2,·
CC(=O)NC(c1ccc(Cl)cc1Cl)c1ccc2cccnc2c1O (stereo unspecified),-37,-1,58*,73*,106*,57*
CCOc1ccc(NC(=O)CN(C)C(=O)c2ccccc2-n2cnnn2)cc1OCC,-10,-15,-12,-5,-16,·
Clc1ccccc1OCCn1nnc2ccccc21,-2,-15,20,-2,-18,·
CCC(=O)c1ccc(OCC(=O)NC2(C#N)CCCCC2)cc1,-16,-2,10,·,·,·
SMILES,TIM10 inh,tim10-1 inh,tim23-1 inh,SKKanGAS inh,PfHsp90 yeast 2,tim23-1 conf
N#C/C(=C\c1ccc(O)c([N+](=O)[O-])c1)C(=O)NCc1ccccc1,1,15,20,5,-16,·
NC(=S)N/N=C/c1coc2cc(Br)ccc2c1=O,32,28,58*,32,-13,58*
COc1ccccc1NC(=O)c1cccc(NC(=O)c2ccco2)c1,17,26,57*,3,-78,45*
COc1ccc(N2CCN(CCC(=O)c3ccc4ccccc4c3)CC2)cc1,25,39,69*,-2,22,57*
Cc1cc(OCC(=O)Nc2ccc3oc(=O)ccc3c2)ccc1Cl,-30,-8,-7,0,-6,·
COc1cc(C(C)=O)ccc1OCC(=O)Nc1ccc(C)c(S(=O)(=O)N2CCCCCC2)c1,16,17,18,·,-17,·
O=C(COC(=O)CC1CCCC1)Nc1ccc(Cl)cc1,26,36,62*,·,·,55*
O=C(CN1CCC(n2cnc3cc(F)ccc32)CC1)Nc1ccccc1Br,22,34,5,-6,-32,·
CCN(CC)CCOC(=O)c1ccc(NC(=O)C2(c3ccccc3)CCCC2)cc1,10,0,95*,2,-1,5
COc1ccc(-c2cc(-c3ccc(F)cc3)nc(N3CCN(C)CC3)n2)cc1,31,29,55*,13,10,58*
CCN1C(=O)/C(=C/N(C)c2ccccc2)OC1=S,-19,9,6,4,10,·
O=C(O)c1ccc(-c2nc(-c3ccccc3)c(-c3ccccc3)[nH]2)cc1,-4,-5,-12,14,-21,·
Cc1ccccc1N=Cc1cccc(O)c1O,10,8,35,1,1,·
CC(C)N(Cc1ccccc1)S(=O)(=O)N(C)C,-3,-10,76*,0,13,8
Cc1nc2sc(C(c3ccc(Cl)cc3)N3CCOCC3)c(O)n2n1 (stereo unspecified),1,-1,53*,-5,8,8
COc1ccc(-c2noc(CNC(=O)c3ccc4c(c3)OCO4)n2)cc1,3,-38,53*,0,-16,38
CN1c2ccsc2/C(=N/Nc2ccc(F)cc2)CS1(=O)=O,30,36,53*,·,-57,-29
Oc1ccc2ccccc2c1C=Nc1ccccc1-c1nc2ccccc2[nH]1,15,39,52*,9,5,47*
COCCCn1nnnc1SCC(=O)N1c2ccccc2CC1C (stereo unspecified),2,-14,9,-7,9,·
Nc1nnc(SCCCC(=O)c2ccc(F)cc2)s1,4,9,7,7,-13,·
CCN(CC)C(=O)N1CCN(S(=O)(=O)c2ccc(C)cc2)CC1,2,15,14,0,·,·
OC[C@@H]1[C@@H](c2ccc(Cl)cc2)C(c2ccccc2)=NN1c1ccccc1,6,17,53*,·,-52,34
COc1ccc(-c2csc(NC(=O)c3ccccc3OC)c2C(=O)O)cc1OC,-8,-32,-6,10,9,·
Cc1c(C(=O)Nc2nccs2)oc2ccc(F)cc12,-6,-1,-11,·,-8,·
c1ccc(-c2nc3ccccc3[nH]2)cc1,22,-15,50*,1,4,46*
O=C(/C=C/c1ccccc1)Nc1scc(-c2ccccc2)c1C(=O)O,·,·,·,15,25,·
O=S(=O)(c1ccc(Oc2ncnc3scc(-c4ccccc4)c23)cc1)N1CCOCC1,9,29,32,4,-30,·
Cc1ccccc1C(=O)Nc1ccc(Br)cn1,-8,-1,21,2,-9,·
